# Assay outcomes from PubChem.
# Shiga inhibitor: Shiga toxin inhibition. inhibition, % at 38.7 µM. Vero cells, Shiga toxin protein synthesis inhibition reporter. 9.2% of 290,000 active; in the data active = inhibition mostly above about 28%, no sharp cut-off; inactive = mostly below about 43%; also: 0% is about no effect
# Pf growth 96h: P. falciparum growth inhibition at 96 hour, primary screen for plastid delayed-death inhibitors. P. falciparum luciferase reporter growth, 96 h. Potency, µM (series often up to 28.7 µM), for the others: top-dose activity change, negative = inhibition, most hits filed as inhibitors. 6.9% of 320,000 active. AID 504834; also: potency is read from the fitted curve at half-maximal effect; % is scaled to controls: 0 for no effect and ±100 for the full control effect
#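 Readout is luminescence from an integrated firefly luciferase in P. falciparum. Red cells, 2% hematocrit and 0.05% parasitemia final, were cultured with compound through two parasite generations (96 hours) at 37 C, 5% CO2.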
# FBPA Giardia inh: blocks Giardia fructose-bisphosphate aldolase activity; A8B2U2; purified Giardia FBPA; Potency, µM (series often up to 59.6 µM), for inactives: at the highest dose activity, negative = inhibition, usual class: inhibitors; 0.71% of 290,000 active; AID 2451; also: potency is read from the fitted curve at half-maximal effect; % is scaled to controls: 0 for no effect and ±100 for the full control effect; nearly all actives have a fitted effect of over 55% in size
# Target sequence (A8B2U2 whole entry, looked up): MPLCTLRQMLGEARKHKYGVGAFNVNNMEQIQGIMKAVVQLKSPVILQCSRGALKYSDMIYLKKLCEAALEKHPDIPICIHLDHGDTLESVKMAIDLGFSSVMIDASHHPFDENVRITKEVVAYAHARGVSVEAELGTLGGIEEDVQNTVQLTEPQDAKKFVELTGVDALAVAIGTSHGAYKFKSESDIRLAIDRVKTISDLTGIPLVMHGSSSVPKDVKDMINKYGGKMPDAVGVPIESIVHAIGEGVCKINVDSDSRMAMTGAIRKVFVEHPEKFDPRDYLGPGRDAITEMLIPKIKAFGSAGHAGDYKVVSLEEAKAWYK
#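 Giardia FBPA (40 nM reagent) was preincubated 10 min at RT with compound (up to 57.5 uM final), then substrate plus GAPDH/TPI/NAD/arsenate coupling system with diaphorase/resazurin was added; resorufin fluorescence (525/598 nm) was read after 20 min.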
# Pf growth 48h: inhibits P. falciparum growth in the first generation, 48 h | 5.9% of 310,000 active | AID 504832 | Potency, µM (titrated, usually from 28.7 µM), for the others: top-dose activity change, negative = inhibition, hits mostly inhibitors | P. falciparum luciferase growth in erythrocytes, 48 h; also: potency is read from the fitted curve at half-maximal effect; % is scaled to controls: 0 for no effect and ±100 for the full control effect
#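 Compounds are pin-transferred into medium, infected erythrocytes (2% hematocrit, 0.1% parasitemia final) are added, and plates sit one parasite generation at 37 C in 5% CO2. Detection reagent is then added and luminescence measured.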
# NS1 inh: inhibitors of influenza NS1 protein function | Potency, µM (doses to about 46.1 µM), inactives show at the top dose activity, positive = more growth | 0.4% of 270,000 active | AID 2326; calls by dose curve; also: potency is read from the fitted curve at half-maximal effect; actives are rising curves; nearly all actives have a fitted effect of over 50% in size
#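 OD600 was taken as the measure of yeast growth restored by compound in an NS1-expressing S. cerevisiae strain. Cells had been washed out of glucose medium and diluted 1:100 into galactose -URA medium, pH 6.0.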
# CHX counter: counter-screen hit for Shiga toxin inhibitors, cycloheximide | cell reporter, cycloheximide protein synthesis inhibition counterscreen | max response, % | 12% of 300,000 active | AID 2314; in the data active = max response mostly above about 13%, no sharp cut-off; inactive = mostly below about 14%; also: read at 38.3 µM for the half of the compounds with a filed dose; 0% is about no effect
# * marks the source's active call; other numbers are inactive results; ? = inconclusive; nt = not tested or not shown; + = active, no number; [ ] = another dose, or the depositor's remark. Shown are actives, neighbours in structure and some others; about 21% of the full set was active somewhere. Unless noted, calls follow the shape of the dose curve; as a rule, active = well fitted curve in the direction sought with a large enough effect; inconclusive = small, poorly fitted or top-dose-only effect, or another doubt; inactive = no such curve, though single readings can be large; an effect the other way counts as inactive or inconclusive.
SMILES,Shiga inhibitor,Pf growth 96h,FBPA Giardia inh,Pf growth 48h,NS1 inh,CHX counter
CCOC(=O)c1cc(C)n(CCCN2CCOCC2)c1C,-8,-12%,-4%,-10%,7%,2
CC(=O)N1N=C(c2ccco2)CC1c1cccs1 (stereo unspecified),-5,-2%,-5%,-9%,-5%,5
O=C(CC1C(=O)NCCN1Cc1c(F)cccc1Cl)NCCCn1cccn1 (stereo unspecified),11,3%,-3%,4%,1%,-1
O=C(COc1ccccc1[N+](=O)[O-])N(Cc1ccco1)C1CCS(=O)(=O)C1 (stereo unspecified),15,1%,nt,12%,7%,-2
Cc1cccc(C(=O)OC(C)C(=O)NCC2CCCCC2)c1O (stereo unspecified),nt,-8%,nt,?,nt,nt
COCCN1C(=O)/C(=C2/C(=O)N(CC(=O)Nc3ccccc3Cl)c3ccccc32)SC1=S,-7,?,-3%,?,2%,-2
Cc1ccc(Cn2c(CCNC(=O)c3cccc(C)c3)nc3ccccc32)cc1,5,nt,nt,nt,nt,-6
CCCC(=O)Nc1ccc(Sc2ccc([N+](=O)[O-])cc2)cc1,-4,15µM*,-8%,12µM*,-6%,-1
CCCn1c(/N=C/c2ccccc2O)nc2ccccc21,-12,?,-2%,43%,-3%,-1
COC(=O)c1ccc(/C=N\N2CCN(c3ccccc3)CC2)cc1,118*,-6%,-9%,0%,12%,21*
COc1ccc(/C=C(\NC(=O)c2ccc(C)cc2)C(=O)Nc2ccc(C(=O)O)cc2)cc1,26,?,6%,18%,-10%,31*
O=C(Nc1ccc2c(c1)OCO2)N1CCN(c2ncccn2)CC1,83*,146%,-11%,20%,3%,35*
Cc1cc(NC(=O)CSc2nc3c(cc2C#N)CCCC3)no1,49*,243%,1%,247%,0%,38*
N#Cc1cccc(-c2cc(-n3ccnc3)ncn2)c1,nt,nt,-6%,nt,nt,nt
O=C(CSc1ncccc1-c1nc2ccccc2[nH]1)N1CCCCC1,79*,?,-13%,-6%,-8%,34*
CCCn1nc2cc(C(=O)NC3CCc4ccccc43)ccc2c1OCC (stereo unspecified),33,?,-2%,12µM*,-21%,0
Cc1ccc2oc(=O)c(/C=C(\O)c3cccs3)nc2c1,77*,?,?,3%,-1%,72*
CO[C@@H]1COC(=O)CC=C[C@@H](C)[C@@H]2C=C[C@H](O)[C@@H](COC(=O)C/C=C\[C@H]1C)O2,nt,nt,3%[12.9 µM],nt,nt,nt
Cc1ccc(Nc2c(-c3ccccc3O)nc3cnccn23)cc1,-9,0%,-17%,5.9µM*,nt,5
O=C(Nc1nc2ccccc2s1)c1cc(-c2ccccc2)nn1-c1ccccc1,24*,?,6%,32%,?,26*
COC(=O)CN1C(=O)N/C(=C/c2ccccc2OC)C1=O,20,20%,5%,-6%,nt,7
O=C(NC1CCN(c2ncccn2)CC1)c1ccccc1F,-21,-8%,3%,12%,2%,5
CCN1C(=O)c2cccc3c(S(=O)(=O)N(C(=O)c4ccncc4)c4ccc(OC)cc4)ccc1c23,24,13µM*,-25%,15µM*,?,1
COCCNC(=O)C(c1ccc(C)cc1)N(Cc1ccco1)C(=O)CCC(=O)Nc1ccccn1 (stereo unspecified),2,1%,-13%,-21%,-18%,-1
O=C(Nc1cccc(C(F)(F)F)c1)C1=CC=CN2CCS(=O)(=O)N=C12,nt,-15%,nt,18%,nt,nt
SMILES,Shiga inhibitor,Pf growth 96h,FBPA Giardia inh,Pf growth 48h,NS1 inh,CHX counter
COc1ccccc1/C=C/C(=O)Nc1cccc(S(=O)(=O)NC2=NCCCCC2)c1,38,?,-2%,?,nt,4
O=[N+]([O-])c1cccc(-n2nnnc2CNCc2ccccc2)c1,-12,-23%,-4%,28%,-4%,-3
COC(=O)C(Cc1c[nH]c2ccccc12)NC(=O)C1CC1 (stereo unspecified),1,28%,-7%,0%,0%,-8
N#C/C(=C(/O)c1ccco1)c1nc2ccccc2s1,66*,70%,2%,74%,-53%,38*
NC(=O)COC(=O)c1ccc(-c2ccccc2)cc1,64*,29%,5%,-2%,nt,17*
COCCCNC(=O)Cn1cnc2sc(C)c(S(=O)(=O)N3CC(C)CC(C)C3)c2c1=O (stereo unspecified),-4,?,4%,10%,8%,-5
COc1ccc(NC(=O)c2onc(C)c2Cl)cc1,89*,252%,-4%,124%,-1%,40*
COc1ccc(C)cc1NC(=O)CN1C(=O)COc2ccc(C)cc21,-9,5.2µM*,2%,-10%,6%,-2
O=C(/C=C/c1ccc([N+](=O)[O-])cc1)c1cccnc1,-6,-26%,5%,-1%,-23%,-2
Nc1ncc(Br)cc1S(=O)(=O)Nc1ccccc1F,-3,?,nt,33%,-1%,17
Cc1nn(-c2ccc(N3CCCCC3)nn2)c(C)c1CCC(=O)Nc1cc(F)ccc1F,45*,?,28%,46%,-12%,48*
COc1ccc(-n2nc([N+](=O)[O-])c(=NCCc3ccccc3)n2O)cc1,-8,0%,3%,0%,-14%,15*
CC(C)NC(=O)c1onc(CSc2nc3ccccc3[nH]2)c1C(=O)NC(C)C,-3,0%,-16%,8%,-15%,-2
CC1(C)OC2CC3C4CCC5=CC(=O)C=C[C@@]5(C)[C@]4(F)C(O)C[C@@]3(C)[C@]2(C(=O)CO)O1 (stereo partly specified),nt,nt,4%,nt,nt,nt
CCCC(=O)Nc1ccc(C(=O)/C=C/c2ccc(SC)cc2)cc1,28,?,2%,?,-12%,22
O=C(Nc1ccc2c(c1)CCC2)c1ccc(F)c(S(=O)(=O)N2CCOCC2)c1,36*,?,0%,0%,16%,27*
CC(=O)Oc1ccc(C(=O)Cc2ccc3ccccc3n2)c(O)c1C,+,163%,6%,52%,25%,26*
Cc1c(C(N)=O)sc(N)c1C(=O)OC(C)C,11,10%,4%,0%,2%,2
CNc1ccc(C(=O)Oc2cc(O/N=[N+](\[O-])N(C)C)c([N+](=O)[O-])cc2[N+](=O)[O-])cc1,73*,nt,?,nt,nt,40*
Cc1ccc(C)n1-c1ccc(C(=O)NCC2CCCO2)cc1 (stereo unspecified),28,10µM*,-8%,-11%,16%,-1
COc1ccc(CNC(=O)C[C@H]2C(=O)N(CCc3ccccc3)C[C@@H]2Cc2ccccc2)cc1,-2,0%,0%,11%,-19%,-2
COc1ccccc1N1CCN(C(=O)c2cc(C(=O)N3CCN(c4ccccc4OC)CC3)cc([N+](=O)[O-])c2)CC1,-6,?,-5%,?,6%,-1
CC(=O)Cc1cc(O)c2ccccc2c1OC(=O)c1ccc(Br)cc1,16,5.9µM*,?,2.9µM*,3%,0
COc1ccccc1-c1nc2c3ccccc3nc(=S)n2[nH]1,-3,1.5µM*,?,4.7µM*,1%,-2
COc1ccc(S(=O)(=O)N(C(C)=O)c2ccc(OC(C)=O)c3ccccc23)cc1[N+](=O)[O-],9,-3%,-23%,6.6µM*,11%,1
COc1cc(OC)c(N(C)S(=O)(=O)c2cccc(C(=O)OCC(=O)NCc3ccco3)c2)cc1Cl,-12,?,-4%,?,nt,21*
COc1ccc(C(=O)CN2C(=O)c3ccccc3C2=O)c(OC)c1,-15,46%,nt,33%,-8%,15*
